The source of these data is PubChem BioAssay (EPA / NIEHS).

Results filed as inconclusive are left out. Active and inactive are the calls of the source. Rule for the calls, unless noted: active = hit-call score of the fitted dose curve at least 0.9, where 1 is the maximum; inconclusive = response in the unintended direction; inactive = score below 0.9.

A short description of assay [1]: CCTE_Shafer_MEA_acute_spike_number: CCTE's Neural Acute Assay for Total Number of Spikes, Shafer Lab (AID 2284008; active = hit-call score of the fitted dose curve at least 0.9, where 1 is the maximum; inactive = score below 0.9;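 for AC50: curve fitted for decrease in spike count so AC50 reflects inhibitors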). The procedure, abridged:
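Cortical neurons from rat, matured to DIV 13 or 15 on microelectrode arrays, are recorded at 37 C before and during 40-min exposure to 0.03-40 uM compound. Wells need >/= 10 active electrodes.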

Assay [2] is described as follows: CCTE_Simmons_MITO_max_resp_rate: CCTE's HepG2 Seahorse XF Respirometric Screening Assay at Maximal Respiratory State [uncoupled], Simmons Lab (AID 2284002; active = hit-call score of the fitted dose curve at least 0.9, where 1 is the maximum; inactive = score below 0.9). The note with it: actives raise or lower the signal. The gist of the method: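 Maximal respiration in HepG2 cells is recorded as OCR by Seahorse XF following FCCP injection. Compounds span 125 nM–100 uM final; activity is called in either direction against DMSO.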

Assay [3] can be described thus: CCTE_Simmons_MITO_inhib_resp_rate: CCTE's HepG2 Seahorse XF Respirometric Screening Assay at Inhibited Respiratory State [full ETC block], Simmons Lab (AID 2284006; active = hit-call score of the fitted dose curve at least 0.9, where 1 is the maximum; inactive = score below 0.9). The following applies: actives raise or lower the signal. The gist of the method: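 HepG2 oxygen consumption was measured by Seahorse XF after compound, FCCP, then rotenone/antimycin A injections. Seven concentrations from 125 nM to 100 uM (final) were tested, with 6-min kinetic reads over 72 minutes. Inhibited-state OCR was fitted bidirectionally against DMSO.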

Assay [4] is described as follows: CCTE_Simmons_MITO_viability: CellTiter-Glo Viability Assessment for CCTE's HepG2 Seahorse XF Respirometric Screening Assay [post-hoc], Simmons Lab (AID 2284007). The procedure, abridged:
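HepG2 cells exposed 90 min to 7 concentrations from 125 nM to 100 uM final, then ATP measured by luciferase luminescence. Three biological replicates per concentration; DMSO vehicle; dichlone control at 10 nM–100 uM.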
For orientation: Cellular ATP, detected with luciferase, serves as a proxy for viable cell number.

Assay [5] is described as follows: TOX21_TR_RXR_BLA_Antagonist_Followup_viability: Viability Assessment in the Tox21 Thyroid Hormone Receptor beta Retinoid X Receptor alpha (RXRa) Antagonism Beta-lactamase (BLA) Follow-Up Assay (AID 2283979). The gist of the method: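 Follow-up compounds (11 concentrations, triplicate) were incubated 16 h at 37C/5% CO2 with HEK293T RXRa-bla cells seeded at 2,500/well in charcoal-stripped-serum medium. ATP content by CellTiter-Glo luminescence gave viability; curves fitted in both directions against DMSO.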

Assay [6] has as its system DIO1 (gene 1733). The assay can be described thus: CCTE_GLTED_hDIO1: CCTE's human Deiodinase 1 (DIO1) Inhibition Assay, Great Lakes Toxicology and Ecology Division (GLTED) Lab (AID 2283987).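 Note: isolated human DIO1 enzyme in a cell-free setup rather than cells; enzyme activity read as free iodide liberated from substrate via Sandell-Kolthoff colorimetry.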 The gist of the method: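 Cell-free hDIO1 assay, triplicate plates. Absorbance of the Sandell-Kolthoff reaction reports enzyme-liberated iodide; iodinated chemicals or nitrite, iron and thiocyanate may interfere.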

The target of assay [7] is Nucleoli Translocation, AR (gene 367) (UniProt P10275). In words: UPITT_HCI_U2OS_AR_TIF2_Nucleoli_Antagonist: University of Pittsburgh U2OS Androgen Receptor-Transcriptional Intermediary Factor 2 (AR-TIF2) Antagonism High Content Imaging Assay for Nucleoli Translocation (AID 2283997). The procedure, abridged: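 Measured quantity was AR-RFP fluorescence localized to nucleoli in engineered U2OS cells also bearing TIF2-GFP, acquired on automated high-content imagers. Primary testing used 20 uM compound; actives were confirmed in triplicate wells.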
Sequence of Nucleoli Translocation, AR (gene 367) (P10275 whole entry, looked up): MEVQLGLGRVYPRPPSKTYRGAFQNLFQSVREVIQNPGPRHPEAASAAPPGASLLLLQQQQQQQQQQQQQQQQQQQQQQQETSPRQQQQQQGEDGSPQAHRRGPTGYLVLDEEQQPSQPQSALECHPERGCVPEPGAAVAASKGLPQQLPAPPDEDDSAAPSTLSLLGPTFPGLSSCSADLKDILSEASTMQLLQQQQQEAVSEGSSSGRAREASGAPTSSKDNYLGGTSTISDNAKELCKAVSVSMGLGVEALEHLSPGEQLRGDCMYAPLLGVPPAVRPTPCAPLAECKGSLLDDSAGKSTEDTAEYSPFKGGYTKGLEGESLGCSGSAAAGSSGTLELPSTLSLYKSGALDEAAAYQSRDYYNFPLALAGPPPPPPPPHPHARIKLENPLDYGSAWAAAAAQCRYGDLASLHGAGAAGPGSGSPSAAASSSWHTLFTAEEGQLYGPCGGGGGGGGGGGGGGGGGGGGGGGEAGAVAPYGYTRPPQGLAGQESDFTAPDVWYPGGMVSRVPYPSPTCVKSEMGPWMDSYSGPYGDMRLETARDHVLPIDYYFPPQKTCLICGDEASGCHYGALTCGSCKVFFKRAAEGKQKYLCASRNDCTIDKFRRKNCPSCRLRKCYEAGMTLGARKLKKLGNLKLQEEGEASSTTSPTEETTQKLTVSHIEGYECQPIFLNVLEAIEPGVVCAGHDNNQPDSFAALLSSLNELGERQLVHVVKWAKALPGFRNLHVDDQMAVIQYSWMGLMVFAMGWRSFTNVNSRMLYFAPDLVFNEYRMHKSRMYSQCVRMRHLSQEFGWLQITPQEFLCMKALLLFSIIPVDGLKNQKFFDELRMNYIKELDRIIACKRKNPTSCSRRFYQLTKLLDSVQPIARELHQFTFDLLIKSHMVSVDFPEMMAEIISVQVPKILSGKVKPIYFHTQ

Assay [8] shares this target. The assay can be described thus: UPITT_HCI_U2OS_AR_TIF2_Nucleoli_Agonist: University of Pittsburgh U2OS Androgen Receptor-Transcriptional Intermediary Factor 2 (AR-TIF2) Agonism High Content Imaging Assay for Nucleoli Translocation (AID 2283998). The procedure, abridged: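 Red-tagged human androgen receptor co-expressed with GFP-tagged TIF2 serves as the binding reporter. Primary testing used 20 uM final (0.2% DMSO); follow-up dose response covered 0.195 to 50 uM final (0.5% DMSO).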

In assay [9] the target is Ratio of Nucleoli Translocation and Cytoplasm, AR (gene 367) (UniProt P10275). In words: UPITT_HCI_U2OS_AR_TIF2_Nucleoli_Cytoplasm_Ratio_Antagonist: University of Pittsburgh U2OS Androgen Receptor-Transcriptional Intermediary Factor 2 (AR-TIF2) Antagonism High Content Imaging Assay for Ratio of Nucleoli Translocation and Cytoplasm (AID 2283999).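 Note: antagonists lower the DHT-driven ratio of nucleolar to cytoplasmic red signal.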 The procedure, abridged:
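U2OS cells co-expressing RFP-tagged human AR and GFP-tagged TIF2, antagonist mode with DHT as baseline. Nucleolar-to-cytoplasmic red fluorescence ratio imaged by high-content microscopy; final compound 20 uM (0.2% DMSO) primary, 0.195–50 uM (0.5% DMSO) concentration-response.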

For assay [10] the target is unchanged. The assay can be described thus: UPITT_HCI_U2OS_AR_TIF2_Nucleoli_Cytoplasm_Ratio_Agonist: University of Pittsburgh U2OS Androgen Receptor-Transcriptional Intermediary Factor 2 (AR-TIF2) Agonism High Content Imaging Assay for Ratio of Nucleoli Translocation and Cytoplasm (AID 2284000).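 Note: hits raise the red nucleolar to cytoplasm ratio above vehicle.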 The procedure, abridged: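 Read-out first: nucleolar-to-cytoplasm ratio of red (AR-RFP) signal, quantified by high-content imaging in U2OS cells co-expressing TIF2-GFP. Activity is scored as signal increase over DMSO. Single-point screening used 20 uM final (0.2% DMSO).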

The nature of assay [11]: CCTE_Harrill_HTTr_Viability_DMEM_12hr: (Pilot) CCTE's 12-hour Cell Viability Assessment for the High-Throughput Transcriptomics (HTTr) Platform, in MCF-7 cells cultured in DMEM + 10% fetal bovine serum, Harrill Lab (AID 2283974; active = hit-call score of the fitted dose curve at least 0.9, where 1 is the maximum; inactive = score below 0.9). The gist of the method: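 MCF-7 cells in DMEM + 10% FBS exposed 12 h to an eight-point dilution series; membrane integrity scored by propidium iodide exclusion with high-content imaging, bidirectional fitting versus DMSO.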

The nature of assay [12]: CCTE_Harrill_HTTr_Viability_DMEM_24hr: (Pilot) CCTE's 24-hour Cell Viability Assessment for the High-Throughput Transcriptomics (HTTr) Platform, in MCF-7 cells cultured in DMEM + 10% fetal bovine serum, Harrill Lab (AID 2283975; active = hit-call score of the fitted dose curve at least 0.9, where 1 is the maximum; inactive = score below 0.9). The procedure, abridged: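 MCF-7 cells in DMEM with 10% FBS exposed for 24 hours to an eight-point dilution series. Membrane integrity by propidium iodide exclusion with high content imaging; bidirectional fit against DMSO.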

The nature of assay [13]: CCTE_Harrill_HTTr_Viability_PRF_DMEM_6hr: (Pilot) CCTE's 6-hour Cell Viability Assessment for the High-Throughput Transcriptomics (HTTr) Platform, in MCF-7 cells cultured phenol red-free DMEM + 10% charcoal-stripped fetal bovine serum, Harrill Lab (AID 2283976; active = hit-call score of the fitted dose curve at least 0.9, where 1 is the maximum; inactive = score below 0.9). The procedure, abridged: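 MCF-7 cells in phenol red-free DMEM with 10% charcoal-stripped FBS exposed 6 hours to an eight-point dilution series. Propidium iodide exclusion imaged; curves fitted bidirectionally against DMSO.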

Assay [14] can be described thus: CCTE_Harrill_HTTr_Viability_PRF_DMEM_12hr: (Pilot) CCTE's 12-hour Cell Viability Assessment for the High-Throughput Transcriptomics (HTTr) Platform, in MCF-7 cells cultured in phenol red-free DMEM + 10% charcoal-stripped fetal bovine serum, Harrill Lab (AID 2283977; active = hit-call score of the fitted dose curve at least 0.9, where 1 is the maximum; inactive = score below 0.9). The gist of the method: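 MCF-7 cells in phenol red-free DMEM with 10% charcoal-stripped FBS exposed 12 hours to an eight-point dilution series. Viability assessed by high-content imaging of propidium iodide exclusion; bidirectional fit versus DMSO.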

Assay [15] is described as follows: CCTE_Harrill_HTTr_Viability_PRF_DMEM_24hr: (Pilot) CCTE's 24-hour Cell Viability Assessment for the High-Throughput Transcriptomics (HTTr) Platform, in MCF-7 cells cultured in phenol red-free DMEM + 10% charcoal-stripped fetal bovine serum, Harrill Lab (AID 2283980; active = hit-call score of the fitted dose curve at least 0.9, where 1 is the maximum; inactive = score below 0.9). The gist of the method:
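MCF-7 cells in phenol red-free DMEM with 10% charcoal-stripped FBS, eight-point dilution series, 24 h exposure. Membrane integrity by propidium iodide exclusion with high content imaging; bidirectional fit vs DMSO.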

A short description of assay [16]: CCTE_Harrill_HTTr_Apoptosis_DMEM_6hr: (Pilot) CCTE's 6-hour Apoptosis Assessment for the High-Throughput Transcriptomics (HTTr) Platform, in MCF-7 cells cultured in DMEM + 10% fetal bovine serum, Harrill Lab (AID 2283981; active = hit-call score of the fitted dose curve at least 0.9, where 1 is the maximum; inactive = score below 0.9). The procedure, abridged: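 Caspase-3/7 activation read by high content imaging with CellEvent Caspase 3/7 Green in MCF-7 cells (DMEM + 10% FBS), 6 h after dosing; eight-point dilution series. Bidirectional fitting relative to DMSO baseline.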

The nature of assay [17]: CCTE_Harrill_HTTr_Apoptosis_DMEM_12hr: (Pilot) CCTE's 12-hour Apoptosis Assessment for the High-Throughput Transcriptomics (HTTr) Platform, in MCF-7 cells cultured in DMEM + 10% fetal bovine serum, Harrill Lab (AID 2283982; active = hit-call score of the fitted dose curve at least 0.9, where 1 is the maximum; inactive = score below 0.9). The gist of the method: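 MCF-7 cells in DMEM + 10% FBS, exposed 12 h to an eight-point dilution series; caspase-3/7 activation imaged with CellEvent Green. Bidirectional fit versus DMSO.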

A short description of assay [18]: CCTE_Harrill_HTTr_Apoptosis_DMEM_24hr: (Pilot) CCTE's 24-hour Apoptosis Assessment for the High-Throughput Transcriptomics (HTTr) Platform, in MCF-7 cells cultured in DMEM + 10% fetal bovine serum, Harrill Lab (AID 2283983; active = hit-call score of the fitted dose curve at least 0.9, where 1 is the maximum; inactive = score below 0.9). The procedure, abridged:
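MCF-7 cells in DMEM + 10% FBS, eight-point dilution series, 24 h exposure. Caspase-3/7 activation imaged by high-content imaging with CellEvent Caspase 3/7 Green. Bidirectional curve fitting against DMSO baseline.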

The nature of assay [19]: CCTE_Harrill_HTTr_Apoptosis_PRF_DMEM_6hr: (Pilot) CCTE's 6-hour Apoptosis Assessment for the High-Throughput Transcriptomics (HTTr) Platform, in MCF-7 cells cultured phenol red-free DMEM + 10% charcoal-stripped fetal bovine serum, Harrill Lab (AID 2283984; active = hit-call score of the fitted dose curve at least 0.9, where 1 is the maximum; inactive = score below 0.9). The gist of the method: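 MCF-7 cells in phenol red-free DMEM + 10% charcoal-stripped FBS, eight-point dilution series, 6 h exposure. Caspase-3/7 activation imaged by high-content imaging with CellEvent Caspase 3/7 Green; bidirectional fit versus DMSO baseline.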

The nature of assay [20]: CCTE_Harrill_HTTr_Apoptosis_PRF_DMEM_24hr: (Pilot) CCTE's 24-hour Apoptosis Assessment for the High-Throughput Transcriptomics (HTTr) Platform, in MCF-7 cells cultured in phenol red-free DMEM + 10% charcoal-stripped fetal bovine serum, Harrill Lab (AID 2283986; active = hit-call score of the fitted dose curve at least 0.9, where 1 is the maximum; inactive = score below 0.9). The gist of the method:
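MCF-7 cells in phenol red-free DMEM with 10% charcoal-stripped FBS, exposed 24 h across an eight-point dilution series. Caspase-3/7 activation imaged with CellEvent Green by high content imaging; bidirectional fitting against DMSO.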

Sequence of Ratio of Nucleoli Translocation and Cytoplasm, AR (gene 367) (P10275 whole entry, looked up): as above

Take `OC(CCl)CCl`: the molecule was classed as inactive in [1].

The AC50 is the concentration at which the activity in the assay is half-maximal. For the molecule `O=C(NO)C1(NS(=O)(=O)c2ccc(Oc3ccc(F)cc3)cc2)CCOCC1`, the AC50 in assay [2] is 31.2 µM (active). Besides, the molecule was called inactive in assay [3] and in assay [4].

For `Cc1nccn1-c1ccc(Sc2cccc(C3(C(N)=O)CCOCC3)c2)cc1`, the result in assay [5] and in assay [4] was inactive. For the same molecule, the AC50 in [2] was 5.55 µM (active); in assay [3], 13.2 µM (active).

For the molecule `FC(F)C(F)(F)COCC1CO1` (stereo not given), in assay [6], the AC50 is 19.8 µM (active).

As for `CCc1cccc(CC)c1N`, the molecule was called inactive in assay [7], in assay [8], in [9] and in assay [10].

As to `OCCOCCOCCO`, the result in assay [7], in assay [8] and in assay [10] was inactive.

In the case of `CCCc1ccccc1`, the molecule was classed as inactive in [1].

For the molecule `COCc1nnc(-c2ccc[n+]([O-])c2)n1-c1c(Cl)c(Cl)cc2[nH]c(=O)c(=O)[nH]c12`, the result in assay [10] and in [1] was inactive.

In the case of `CC(C)C(=O)Nc1ccc([N+](=O)[O-])c(C(F)(F)F)c1`, the outcome in assay [11], in assay [12], in assay [13], in [14], in [15] and in assay [16] was inactive. Moreover, the outcome in [17], in [18], in assay [19] and in assay [20] was inactive. In addition, the half-maximal activity concentration (AC50) in assay [1] was 5.06 µM (active).

For `Cc1nc(-c2ccccn2)ncc1C(=O)Nn1cc(C)c2cc(F)ccc21`, the call in assay [7] and in assay [10] was inactive.

Take `CCCCC(CC)C(=O)OCCOCCOCCOC(=O)C(CC)CCCC` (stereo not given): the call in assay [7], in [8], in assay [9], in [10] and in assay [1] was inactive.

For the molecule `CCCCCCCCCCCCCCCCOS(=O)(=O)O`, the AC50 in [6] was 44.5 µM (active). In addition, in assay [7], the outcome was inactive.

For `O=C(O)c1cccc(C[C@@H]2COc3ccc(OCc4nc5cc(F)ccc5s4)cc3[C@@H]2O)c1`, in assay [2], the AC50 was 25 µM (active). The result in [3] and in assay [4] was inactive.

On to `COc1cc2c(c(OC)c1OC)-c1ccc(OC)c(=O)cc1[C@@H](NC(C)=O)CC2`, for which the molecule was classed as inactive in [7], in [8], in assay [9], in assay [10] and in assay [1].

As to `Cc1ncc([C@@H](CCCCCCc2ccc3c(n2)NCCC3)CC(=O)O)cn1`, the result in [1] was inactive.

Consider `CC[C@H](C)C(=O)O[C@H]1C[C@H](O)C=C2C=C[C@H](C)[C@H](CC[C@@H](O)C[C@@H](O)CC(=O)O)[C@H]21`, for which the molecule was classed as inactive in assay [1].

As to `O=S(=O)(O)c1ccc(N=Nc2c(O)ccc3cc(S(=O)(=O)O)ccc23)cc1`, the molecule was called inactive in [1].
